# MITF act = activators of MITF-driven TRPM1 promoter reporter, primary screen, cell-based, SK-MEL-5, luciferase, single point; SK-MEL-5 TRPM1-promoter luciferase, 24 h; % of positive control, neutral wells = 0; activation, % at 12.5 µM; 300,000 tested, 0.75% active; AID 588334, 2011;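 active means mean activation of at least 80% with every replicate also reaching 80%; inconclusive means mean reaches 80% but some replicate falls short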;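 further: 0% = neutral control wells and 100% = parthenolide positive control wells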
# Wnt bcat act = Wnt/beta-catenin pathway activators, primary screen, cell-based, plate reader, single point | Wnt/beta-catenin reporter cell assay, activator | activation, % at 9.35 µM | 300,000 tested, 1.2% active; in the data active means activation above about 30%, passing the limit was not always enough; inconclusive means no clear call, values can overlap the other calls;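 further: 0% = neutral control wells and 100% = positive control wells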
# A3G deaminase = APOBEC3G DNA deaminase inhibitors, primary screen, biochemical, fluorescence, single-stranded DNA substrate, uHTS; DNA dC->dU-editing enzyme APOBEC-3G (Homo sapiens), Q9HC16; recombinant A3G, ssDNA deamination FAM/TAMRA fluorescence; inhibition, % at 20 µM; 330,000 tested, 0.28% active;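 active means inhibition of at least 40% at 20 µM, with no more than 30% in the related APOBEC3A deaminase screen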;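 further: plate controls were DMSO wells with A3G for no effect and wells lacking A3G enzyme for full effect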
# Target sequence (Q9HC16 whole entry, looked up): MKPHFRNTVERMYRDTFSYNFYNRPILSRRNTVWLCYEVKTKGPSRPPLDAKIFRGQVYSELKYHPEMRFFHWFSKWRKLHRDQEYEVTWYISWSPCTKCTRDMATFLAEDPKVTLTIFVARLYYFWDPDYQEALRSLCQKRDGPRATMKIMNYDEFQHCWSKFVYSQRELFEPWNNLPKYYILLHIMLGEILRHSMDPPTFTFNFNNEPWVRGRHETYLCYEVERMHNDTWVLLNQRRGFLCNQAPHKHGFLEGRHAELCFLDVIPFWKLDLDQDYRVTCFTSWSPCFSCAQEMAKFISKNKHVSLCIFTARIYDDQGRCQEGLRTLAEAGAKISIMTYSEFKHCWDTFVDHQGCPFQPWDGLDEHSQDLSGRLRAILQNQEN
# APOBEC3A inh = APOBEC3A ssDNA deaminase inhibitors, primary screen, selectivity assay for APOBEC3G inhibitor project, biochemical, FAM/TAMRA oligo cleavage fluorescence; DNA dC->dU-editing enzyme APOBEC-3A (Homo sapiens), P31941; recombinant A3A, FAM/TAMRA ssDNA deamination fluorescence; inhibition, % at 20 µM; 330,000 tested, 0.41% active;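 active means at least 40% inhibition at 20 µM here, with at most 30% in a related deaminase screen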;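 further: plate controls were A3A with DMSO for no effect and wells lacking A3A enzyme for full effect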
# esBAF inh = Bmi1 luciferase reporter increase in mESCs, primary screen, esBAF inhibitor project, mouse ES cells, Bmi1 luciferase knock-in, single point | 24 h; 100% = twice the neutral-well signal | reporter increase, % at 12.5 µM | 350,000 tested, 2% active | AID 602393, 2012; in the data active means activation above about 40%; inconclusive means no clear call, values can overlap the other calls;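 further: 0% = median of the plate's neutral control wells and 100% = double that signal; a rise in the Bmi1 reporter signal indicates esBAF inhibition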
# PHOSPHO1 block = PubChem AID 1565. Phosphoethanolamine/phosphocholine phosphatase (Homo sapiens), Q8TCT1. recombinant PHOSPHO1, absorbance phosphatase assay. inhibition, % at 13.3 µM. 290,000 tested, 1.1% active; in the data active means inhibition above about 60%
# Target sequence (Q8TCT1 whole entry, looked up): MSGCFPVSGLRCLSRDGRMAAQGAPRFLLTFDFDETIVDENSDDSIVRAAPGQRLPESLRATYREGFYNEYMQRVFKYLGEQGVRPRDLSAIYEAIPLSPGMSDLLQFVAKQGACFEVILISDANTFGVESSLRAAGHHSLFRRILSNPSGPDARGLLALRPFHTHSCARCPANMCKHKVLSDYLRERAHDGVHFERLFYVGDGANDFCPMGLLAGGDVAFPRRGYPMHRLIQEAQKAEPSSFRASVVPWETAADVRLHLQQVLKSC
# * marks the source's active call; other numbers are inactive results; ? = inconclusive; nt = no result shown. A selection: hits, their analogues and other compounds. The true share with any hit is near 3.6%.
SMILES,MITF act,Wnt bcat act,A3G deaminase,APOBEC3A inh,esBAF inh,PHOSPHO1 block
O=c1oc(-c2ccccc2NS(=O)(=O)c2ccc(F)cc2)nc2ccccc12,nt,0,-8,-5,nt,24
Cc1ccc(-c2nc3ccccc3[nH]2)cc1NC(=S)NC(=O)c1ccccc1Br,14,0,-7,-4,58*,22
CC(c1ccco1)N(C(=O)c1ccccc1F)c1ccccn1 (stereo not given),-12,4,-5,-4,nt,52
Nc1c(C(=O)Nc2ccc3c(c2)OCCO3)nnn1Cc1cccc(F)c1,115*,?,-7,-5,69*,nt
CCOC(=O)Cc1ccc2sc(-c3ccccc3)nc2c1,20,nt,-1,2,69*,-7
O=C(NC1CCCCC1)c1cc2cc(Br)ccc2o1,nt,-1,-7,-2,56*,35
O=C(Nc1ccccc1)c1ccc(=O)n(Cc2ccc(F)c(F)c2)c1,-2,-1,-1,-1,-3,65*
CCc1nnc(NC(=O)CSc2ccc(-c3ccc(-n4cccn4)cc3)nn2)s1,82*,28,-10,0,nt,nt
CCN1CCC2(CC1)Oc1c(OC)cccc1C1CC(c3cccnc3)=NN12 (stereo not given),nt,36*,-1,-2,nt,-3
COCCNC(=O)C[C@@H]1C[C@H]2c3cc(NS(=O)(=O)c4ccccc4)ccc3O[C@H]2[C@@H](CO)O1,nt,nt,nt,nt,-6,nt
Cc1nnc(SCC(=O)c2cc(C)n(-c3ccc4c(c3)OCO4)c2C)s1,25,12,-3,-6,70*,92*
Nn1c(Cc2ccccc2)nc2ccccc2c1=O,-12,2,-6,-4,-9,nt
Nc1ncccc1OCc1ccc(Br)cc1,102*,6,-1,1,nt,23
Fc1ccccc1CSc1nnc(-c2ccccc2)o1,103*,68*,-1,1,31,-32
Cc1cccnc1NC(=S)NC(=O)/C=C/c1ccco1,5,24,-6,-1,38,10
O=C(NCc1nnc(SCC(=O)N2CCCc3ccccc32)o1)c1c(F)cccc1Cl,-2,50*,-8,5,0,-5
O=C(NC(=S)N(CCO)Cc1ccccc1)c1ccc(S(=O)(=O)N2CCCC2)cc1,-1,45*,-4,-6,nt,-41
Cc1cc(C)nc(SCCN(C)C)n1,-7,-1,-6,-4,nt,29
O=C(O)CC(C(=O)O)n1nc(-c2ccccc2)cc1-c1ccccc1 (stereo not given),3,nt,-1,4,58*,3
OCc1ccccc1N=c1ssnc1Cl,nt,nt,1,-1,nt,91*
CCC(=O)NC[C@@H]1[C@@H](c2ccc(C3=CCCC3)cc2)[C@@H](CO)N1C(C)=O,nt,nt,nt,nt,0,nt
CCn1c(-c2cc(OC)c(OC)c(OC)c2)n[nH]c1=S,-18,-4,36,-3,-10,-37
COc1cccc(NC(=O)Nc2cccnc2)c1,22,1,-7,3,19,37
C/C(N)=C(/C#N)C(=O)CSc1nnc(-c2ccc3c(c2)OCO3)o1,-23,7,-6,-6,-38,-11
CCN(CC)c1ccc(NC(=O)CCNS(=O)(=O)c2ccc3c(c2)CCC(=O)N3)c(C)c1,-4,-7,-5,-6,1,34
SMILES,MITF act,Wnt bcat act,A3G deaminase,APOBEC3A inh,esBAF inh,PHOSPHO1 block
COc1ccc2c(c1)CC/C(=C\c1ccc(C)o1)C2=O,87*,16,2,1,40,14
O=C(O)COCc1nc2ccccc2s1,13,0,-3,4,-10,28
COc1ccc(C(=O)C=Cc2cccs2)c(O)c1,69,48*,nt,nt,45*,nt
Cc1ccc(NC(=O)c2oc3ccccc3c2NC(=O)C2CCCO2)cc1C (stereo not given),104*,47*,-8,-2,nt,38
O=C1c2ccccc2NC(c2ccc(-c3cccs3)o2)N1O (stereo not given),83*,59*,-10,-5,67*,nt
O=C(C[C@H]1CC[C@@H]2[C@H](COC[C@@H](O)CN2C(=O)Cc2ccccc2)O1)NC1CCCC1,nt,nt,nt,nt,3,nt
COc1ccc(CN(C)C[C@@H]2Oc3ccc(NS(=O)(=O)c4ccc(C)cc4)cc3C(=O)N([C@@H](C)CO)C[C@H]2C)cc1,nt,nt,nt,nt,-5,nt
Cc1cccc(N2C(=O)CC(Sc3ncn[nH]3)C2=O)c1 (stereo not given),-5,0,29,-5,-7,7
COc1ccccc1C(=O)Nc1ccc2c(c1)C(=O)N(C)[C@@H]1CC[C@@H](CC(=O)NCCc3ccncc3)O[C@@H]1CO2,nt,nt,nt,nt,-1,nt
CN(C(=O)COC(=O)c1ccc2c(c1)OCO2)C1CCCCC1,37,-2,-4,-2,33,nt
C[C@H](CO)N1C[C@H](C)[C@H](CN(C)S(=O)(=O)c2ccc(F)cc2)Oc2c(NC(=O)Nc3ccc(C(F)(F)F)cc3)cccc2C1=O,nt,nt,nt,nt,-1,nt
Cc1ccc(NC(=O)Nc2ccnc(-c3cccnc3)n2)cc1,-3,55*,-3,1,nt,43
O=C(CSc1nnc(-c2ccc(O)cc2)n1Cc1ccco1)c1cccs1,nt,nt,-3,-2,3,-47
CCCOc1ccc(-c2c(=O)n(OCC(=O)OCC)c3ccccc3[n+]2[O-])cc1,nt,0,-6,-4,70*,19
O=C(Cc1cccs1)N/N=C/C(Br)=C/c1ccccc1,107*,nt,-6,6,51*,26
CC(=O)N1[C@H](CO)[C@@H](c2ccc(C3=CCCC3)cc2)[C@H]1CNC(=O)CN(C)C,nt,nt,nt,nt,-1,nt
Cc1ccc(S(=O)(=O)N(C)C[C@@H]2Oc3ccc(NS(C)(=O)=O)cc3C(=O)N([C@@H](C)CO)C[C@H]2C)cc1,nt,nt,nt,nt,-1,nt
Cc1nn(-c2nnc(C)c(=O)[nH]2)c(C)c1SCC(=O)Nc1ccc(C(C)C)cc1,-8,nt,-3,-1,-5,62*
C=CCn1c(-c2ccccc2[N+](=O)[O-])n[nH]c1=S,5,0,10,-4,nt,-131
Cc1cccc(NC(=S)Nc2ccccn2)c1,26,60*,2,1,nt,-17
Cc1occc1C(=O)N/N=C/c1ccc(-c2ccccc2)cc1,40,21,-5,-1,-7,12
Cc1nc(-c2ccccc2)nc2sc(C(=O)c3ccc(F)cc3)c(N)c12,-13,5,-12,-3,-8,10

# Screening data deposited in PubChem by several laboratories.
